Measurements as given in PubChem BioAssay AID720504 (National Center for Advancing Translational Sciences (NCATS), 2013).
Among all 360,000 compounds or so, about 10,000 (2.8%) were called active. Another 4% or so got no clear call; they are omitted. The call rests on the fitted dose curve; in most records, active means well fitted inhibition curve with a large enough effect; inconclusive means small, poorly fitted or top-dose-only effect; inactive means flat fitted curve, though single readings scatter. Only a selection was taken, and actives are over-represented in it overall.

Each compound was assayed against Serine/threonine-protein kinase PLK1 (Homo sapiens) (UniProt P53350) (assay: qHTS for Inhibitors of PLK1-PDB (polo-like kinase 1 - polo-box domain): Primary Screen). Settings: Plk1 PBD binding of FITC phosphopeptide, fluorescence polarization.
Chain of Serine/threonine-protein kinase PLK1 (Homo sapiens) (P53350 whole entry, looked up, the tested form may be a part): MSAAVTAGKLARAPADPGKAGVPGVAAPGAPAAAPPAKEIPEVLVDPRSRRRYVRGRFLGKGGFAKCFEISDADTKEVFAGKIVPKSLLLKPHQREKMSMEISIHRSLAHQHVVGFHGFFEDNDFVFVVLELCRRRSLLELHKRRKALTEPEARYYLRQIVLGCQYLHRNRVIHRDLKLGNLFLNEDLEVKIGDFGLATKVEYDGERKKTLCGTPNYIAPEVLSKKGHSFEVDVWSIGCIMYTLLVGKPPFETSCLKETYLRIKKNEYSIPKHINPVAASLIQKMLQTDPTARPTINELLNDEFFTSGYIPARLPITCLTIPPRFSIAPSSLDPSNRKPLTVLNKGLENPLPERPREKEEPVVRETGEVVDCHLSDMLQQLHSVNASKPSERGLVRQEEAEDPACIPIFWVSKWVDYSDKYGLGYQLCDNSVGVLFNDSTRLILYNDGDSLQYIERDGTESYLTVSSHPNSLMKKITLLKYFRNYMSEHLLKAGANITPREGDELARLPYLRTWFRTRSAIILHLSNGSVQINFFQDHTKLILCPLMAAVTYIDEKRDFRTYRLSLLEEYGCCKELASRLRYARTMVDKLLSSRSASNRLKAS
Further: nearly all actives have a fitted effect of over 65% in size.
On the % scale 0 is the no-effect control and ±100 the full control effect; potency means the concentration at half of the fitted maximal effect.
Wherever Max response, negative = inhibition is given: series mostly up to about 57 µM.

Potency, active:
Cc1cc(NC(=O)Nc2ccccc2[N+](=O)[O-])no1 10.6 µM
CCN1CCN(C(c2cccnc2)c2cc(Cl)c3cccnc3c2O)CC1 (configuration not stated) 10.6 µM
CCS(=O)(=O)C1=NSC2=NC(=O)/C(=C\c3ccc(OS(=O)(=O)c4ccccc4)cc3)C(=N)N21 29.9 µM
CCn1c(=S)[nH]c2sc3c(c2c1=O)CCCCC3 23.8 µM
COc1ccc(CNC(=O)C2CCN(S(C)(=O)=O)CC2)cc1 21.2 µM
O=S(=O)(NC(=S)Nc1ccccc1)c1ccc(F)cc1 23.8 µM
CCC(C)Sc1nc2c(c(=O)[nH]c(=O)n2C)n1CC(O)COc1cccc2ccccc12 (configuration not stated) 18.9 µM
CC(C)OCCCNC(=O)CN1C(=O)/C(=C/c2ccccc2F)Oc2ccccc21 26.7 µM
Cc1nc(C(=O)N2CCCC(C(=O)c3ccc(Cl)cc3)C2)cs1 (configuration not stated) 26.7 µM
COc1ccc(-c2cc(C(=O)N3CCN(Cc4ccc5c(c4)OCO5)CC3)on2)cc1OC 5.97 µM
CCC(Oc1ccccc1)C(=O)NCc1cccnc1 (configuration not stated) 18.9 µM
O=C(c1cc(-c2ccc(F)cc2)on1)N1CCN(c2ccc(F)cc2)CC1 26.7 µM
O=C1Oc2ccccc2C(=O)/C1=C/c1ccccc1O 2.67 µM

Max response, negative = inhibition, inactive:
CCN1C(=O)[C@@H]2[C@@H]3CN(S(=O)(=O)c4ccccc4C)[C@@H](c4ccc(Cl)cc4)[C@@H]3C(=O)C[C@@H]2C1=O -4.29%
COc1ccc(NC(=O)Cn2c(-c3ccc(OC)cc3)cn(-c3ccc(C)cc3)c2=O)cc1 -2.89%
COc1ccc(C(C)(C)C)cc1NC(=O)CN(C)C1=NS(=O)(=O)c2ccccc21 -6.05%
COC(=O)Cc1c(-c2[nH]c3ccccc3c2CC(=O)OC)[nH]c2ccccc12 0.279%
CCCCC[C@@H]1C=C(C(=O)O)[C@H](c2ccc(C#N)cc2)N1S(=O)(=O)c1ccc(C)cc1 -5.69%
CCOC(=O)C(C)n1cnc2c(nnn2-c2cccc(OC)c2)c1=O (configuration not stated) 1.99%
O=C(NN=Cc1ccc([N+](=O)[O-])cc1)C1CC1 -0.264%
CC(C)Oc1cc(F)ccc1-c1cc(C(=O)Nc2cccc(Cl)c2)[nH]n1 -2.39%
CCN(CC(=O)NC1CCS(=O)(=O)C1)c1nc(-c2cccnc2)nc2ccccc12 (configuration not stated) -6.17%
O=C(O)c1ccccc1-c1ccccc1C(=O)NCc1cccnc1 -5.72%
CCC(=O)Nc1sc(C(=O)N2CCCCC2)c(C)c1C#N 0.524%
C[C@H](CO)N1C[C@H](C)[C@@H](CN(C)C(=O)c2cccc(F)c2)Oc2cc(-c3cncnc3)ccc2S1(=O)=O -2.44%
C=CCc1ccccc1OCC(O)CN1CCN(CCO)CC1 (configuration not stated) 1.6%
CC(C)Cc1ccc(-c2cc3nc(NCc4cccc(Cl)c4)ccn3n2)cc1 -0.174%
N#CCSc1ccccc1NC(=O)CN1C(=O)NC(CCc2ccccc2)C1=O (configuration not stated) 1.14%
Cc1cc2nc(-c3ccc(F)cc3)c(Cc3ccsc3)n2c(C)c1Br -4.34%
Cc1ccc(NC(=O)C2CCCN2C(=O)OCc2ccccc2)cc1C (configuration not stated) 2.68%
COc1cc(C(=S)N2CCOCC2)cc(OC)c1OC(=O)c1ccc([N+](=O)[O-])cc1[N+](=O)[O-] -24.3%
CN1C[C@@H](CO)O[C@@H](n2cnc3c(N4CCN(CCO)CC4)ncnc32)C1 2.3%
Cc1ccc(NC(=O)COC(=O)CN2CCSC2=O)cc1F 3.55%
c1ccc(Cn2nnc3c(NCC4CC4)ncnc32)cc1 -24.2%
COc1cc(OC)cc(C2=Cc3ccccc3C(CC(=O)c3ccco3)N2c2ccc(-c3cnc(OC)nc3)cc2)c1 (configuration not stated) -0.0299%
COc1ccccc1-c1cc(NC(C)=O)c2ncc(-c3ccc(F)cc3)n2c1 -2.69%
CCOC(=O)[C@]12CCCC=C1N(Cc1ccc3c(c1)OCO3)C(=O)[C@H](CC(=O)NCc1cccs1)C2 -29.1%
COc1cccc(CNc2nc(NCc3ccccc3OC)nc3ccsc23)c1 5.58%
COc1ccccc1-c1n[nH]nc1C1=CC(=O)CC(C)(C)C1 -7.34%
O=C(CN1C(=O)C2C3C=CC(C3)C2C1=O)Nc1nc(-c2ccccn2)cs1 (configuration not stated) -7.14%
COc1ccc(NC(=O)C2Cc3c(-c4cccc(NC(C)=O)c4)ccnc3O2)cc1OC (configuration not stated) -15.4%
CC1(C)OC(=O)C2=C(C[C@@H](C3CC3)O[C@H]2c2ccc(Cl)cc2)O1 -2.8%
O=C(O)CCCC(=O)N1N=C(c2ccco2)CC1c1ccco1 (configuration not stated) -14%
Cc1ccc(C(=O)N(CN2CCCC2=O)c2ccc(F)cc2)cc1 -5.15%
CCOC(=O)C1=CC[C@@H](c2ccncc2)N(S(=O)(=O)c2ccc(C)cc2)C1 -3.59%
O=C(CC(Cc1ccccc1)C(=O)O)NCCc1ccc2c(c1)OCO2 (configuration not stated) -0.693%
O=C(CCC1CCCN(C(=O)Cc2ccc(F)cc2)C1)N1CCN(c2ccccn2)CC1 (configuration not stated) 2.42%
COC(=O)C[C@@H]1C=C[C@@H](NC(=O)c2ccc3c(c2)OCO3)[C@@H](CO)O1 -2.88%
CC(c1ccco1)N(C(=O)Nc1ccccc1)C1CCCCC1 (configuration not stated) -2.64%
CO[C@@H]1CN(C)C(=O)c2cc(NC(=O)C3CC3)ccc2OC[C@H](C)N(C(=O)CN2CCOCC2)C[C@@H]1C -4.89%
CN1OC[C@@H]2CN(S(=O)(=O)c3cccc4ccccc34)[C@H](c3ccc(N4CCCCC4)cc3)C[C@@H]21 -17.2%
COc1ccc(NC(=O)C2Cc3c(-c4ccc(Cl)cc4)ccnc3O2)cc1 (configuration not stated) 1.68%
COc1ccc(C(=O)N2CCCN(C)CC2)c(OC)c1 1.15%
O=S(=O)(NC1CCCCC1N1CCC(O)CC1)c1ccc(Cl)cc1 (configuration not stated) -6.48%
CCCn1c(C)cc(C(=O)COC(=O)c2c(C)nn(-c3ccccc3)c2C)c1C 0.347%
Cc1ccc(C(NC(=O)C2CCN(CCOc3ccc(Cl)cc3Cl)CC2)c2ccccn2)cc1 (configuration not stated) -11.3%
CCCCOCCCNC(=O)C[C@@H]1C[C@@]2(C(=O)OCC)CCCC=C2N(CCC2=CCCCC2)C1=O 4%
Cn1c(Cn2nnc3ccccc32)nnc1SCC(=O)c1ccccc1F -9.05%
COC(=O)C[C@H]1C=C[C@@H](NS(=O)(=O)c2ccc(C)cc2)[C@@H](CO)O1 2.12%
CC1(C(=O)NCc2ccc(F)c(F)c2)Cc2c(-c3ccc4c(c3)OCO4)ccnc2O1 (configuration not stated) 5.1%
C[C@@H]1CN([C@@H](C)CO)S(=O)(=O)c2ccc(C#Cc3cccc(F)c3)cc2O[C@H]1CN(C)S(=O)(=O)c1cn(C)cn1 -28.6%
COc1ccc(-n2nc(C(=O)NCC(=O)N3CCCCCC3)c3ccccc3c2=O)cc1Cl 4.93%
